# From PubChem
# Only a selection was taken, and hits are over-represented in it overall.
# KDM5B inhibitor = Primary screen for KDM5B Histone Demethylases FDH-coupled qHTS | 220,000 tested, 2.6% active | Lysine-specific demethylase 5B (Homo sapiens), Q9UGL1 | Potency, µM (titrated, usually from 57.7 µM), hits mostly inhibitors | KDM5B demethylase, FDH-coupled NADH fluorescence (FDH is formaldehyde dehydrogenase); active = well fitted inhibition curve with a large enough effect; also: 0% is about no effect; nearly all actives have a fitted effect of over 70% in size
#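 Compound dilutions met 200 nM (final) KDM5BΔAP for 10 min at room temperature before substrate addition. The substrate mix held 12.5 µM H3K4me3 with cofactors 25 µM α-ketoglutarate and 50 µM Fe²⁺. NADH signal gain over 30 min defined activity.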
# Numbers without * were called inactive; i = inactive. Potency is read from the fitted curve at half-maximal effect.
SMILES,KDM5B inhibitor
Cc1cc(C)cc(COC(=O)c2cnc(C)cn2)c1,i
Cc1ccc(C)c(N2CCN(C(=O)Cn3cnc(S(=O)(=O)N4CCOCC4)c3)CC2)c1,i
Fc1ccc(C2Cn3nnc(-c4nc(-c5cccc(F)c5)no4)c3CO2)cc1 (stereo not drawn),i
CCn1c(C2CCCN(C(=O)c3ccco3)C2)nn(C)c1=O (stereo not drawn),i
Cc1oc(-c2ccccc2)nc1C(=O)OCC(=O)N1CCCCC1,i
Cc1nc(CSc2ccc3c(c2)OCCCO3)oc1C,i
c1cc(-c2noc([C@@H]3CCCN3C3CCC3)n2)cc(N2CCOCC2)n1,35µM*
COc1ccccc1-c1cnc(Nc2ccc(Cl)cn2)c2c1CCO2,35µM*
COc1ccc(NC(=O)Nc2ccc3nc(N4CCOCC4)cc(C)c3c2)cc1,i
COc1cccc(OC)c1C(=O)OCc1ccccc1Br,i
CCOc1cc(/C=C2\NC(=O)NC2=O)c(Br)cc1OC,i
Cc1oc(-c2ccccc2)nc1C(=O)NCCN1CCOCC1,i
COc1ccccc1CNC(=O)C[C@@H]1c2nc(-c3cccnc3)sc2C[C@@H]2[C@](C)(CO)[C@H](O)CC[C@]21C,25µM*
COc1ccc(C(=O)N2CCC(C3CCN(C)CC3)C2)cc1F (stereo not drawn),i
COc1ccc(Cl)cc1-c1ncc2c(n1)OCCN(Cc1ccc(F)cc1F)C2=O,35µM*
COc1ccccc1C(=O)NC1CCN(c2nnc3ccccn23)CC1,28µM*
Cc1ccccc1C(=O)Nc1ccc2c(c1)nc(CN1CCC(C)CC1)n2C,i
CCCn1c(N2CCN(C(=O)c3ccc(OC)cc3)CC2)nc2sc3c(c2c1=O)CCCC3,i
Cc1ccc(C)c(C(=O)NCc2nnc3c(-c4nc(C5CC5)no4)cccn23)c1,25µM*
O=C(Cc1ccccc1O)NCc1cccnc1Oc1ccc(F)cc1F,i
CC(NC(=O)c1cccs1)C(=O)NCc1cccnc1 (stereo not drawn),i
Cc1ccc(C)c(OCC(=O)NCc2cccs2)c1,i
O=C([C@H]1C[C@H](Oc2cccnc2)CN1C(=O)NC1CCCC1)N1CCOCC1,i
COc1cccc(CN2CCCCCCN(C)C(=O)[C@@H]3CCC[C@@H]32)n1,i
CCc1ccc(-c2[nH]nc3nc(-c4ccc(OC)cc4)cc(C(=O)NCCCOC)c23)cc1,i
SMILES,KDM5B inhibitor
CCOC(=O)c1cn[nH]c1S(=O)(=O)N1CCCC1,i
c1ccc(OCc2cc(CC3(NCc4cccc5c4OCO5)COC3)no2)cc1,i
CN1CCC(OC2CCN(C(=O)c3cccc(C(F)(F)F)c3)CC2)CC1,i
Cc1nn(-c2ccccc2)c(Oc2ccc(F)cc2F)c1CCC(=O)N(C)C(C)C,i
COc1ccc2c(c1)nc1n2[C@@H](CNCc2ccccc2)COC1,i
O=C1NCCCCCCN(C(=O)c2ccoc2)[C@H]2C[C@H](C(=O)N3CCN(c4ccccn4)CC3)C[C@@H]12,32µM*
CCOc1ccc(Nc2nc3ccccc3nc2NS(=O)(=O)c2ccc(NC(C)=O)cc2)cc1,i
CCc1noc(-c2cn(C3CCN(C(=O)c4cccc(Br)c4)C3)nn2)n1 (stereo not drawn),i
O=C1CC2(CCN(Cc3ccc(C(F)(F)F)cc3)CC2)Oc2cc(Cl)ccc21,i
Cc1oc(-c2ccc3ccccc3c2)nc1CN1CCNC(=O)C1,28µM*
CC(=O)OCc1cnc(C)c2oc(=O)c(-c3nc(-c4ccccc4)no3)cc12,i
Cc1ccc(C(=O)N[C@H]2CO[C@H]3[C@@H]2OC[C@@H]3Nc2nccc(-c3ccc4c(c3)OCO4)n2)cc1,28µM*
N#Cc1ccc(-c2ccc(OCC(=O)c3ccc4c(c3)OCCO4)cc2)cc1,i
O=C(NCCCN1CCCC1)c1ccc(-c2ccccc2)cc1,i
COC(=O)CCNC(=O)c1ccc(-c2ccccc2)cc1,i
Cc1ccc(C(=O)NCc2nnc3c(-c4nc(C)no4)cccn23)cc1,28µM*
CN(C)C(=O)c1ccnc(-c2nnc3ccc(N4CCCCC4)nn23)c1,i
N#Cc1cccc(C(=O)NCC(=O)N2CCCCCCNC(=O)CC2c2ccccc2)c1 (stereo not drawn),i
CC(C)n1nc(C(=O)NCc2cc3ccccc3[nH]2)c2ccccc2c1=O,i
CCOC(=O)c1noc2nc(C)n(Cc3nc(-c4ccc(OC)c(OC)c4)oc3C)c(=O)c12,i
CCOc1ccc(NC(=O)C2CCN(C(=O)c3nnn4c3COC(c3ccc(C)cc3)C4)CC2)cc1 (stereo not drawn),i
COc1cc(/C=C2\Oc3cc(OS(=O)(=O)c4ccc(C)cc4)ccc3C2=O)cc(OC)c1OC,i
CC(C)(C)c1ccc(C(=O)Nc2nc3c(s2)C[C@@H]2[C@](C)(CO)[C@H](O)CC[C@@]2(C)[C@@H]3CC(=O)N2CCOCC2)cc1,28µM*
OCC1(Cc2ccccc2F)CCCN(c2nccc(C(F)(F)F)n2)C1 (stereo not drawn),25µM*
COc1ccc(CCC(=O)NCc2nnc3c(-c4nc(C5CC5)no4)cccn23)cc1,i
SMILES,KDM5B inhibitor
CC(C)(C)CC(C)(C)NCc1ccc(C(=O)O)cc1,i
CNC(=O)c1cccn2nccc12,32µM*
Cc1cc(-c2csc(NC3CCCCC3)n2)c(C)n1NC(=O)c1nn(C)c(=O)c2ccccc12,i
CCCNC(=O)N1CCC2(CCCCO2)CC1,i
O=C1CSc2ccc(C(=O)NN(c3ccccc3)c3ccccc3)cc2N1,i
O=[S+]([O-])(c1ccc(Cl)cc1)c1nnn2c1nc(NC1CC1)c1ccccc12,i
COc1cccc(CNC(=O)c2c(C)noc2-c2ccccc2Cl)c1,i
O=C(CCc1ccccc1)N1CCC(Oc2ncccc2C(=O)N2CCCCC2)C1 (stereo not drawn),i
O=C(NCc1nnc2ccc(-c3ccccc3)nn12)c1cc(Cl)ccc1F,25µM*
O=C(/C(Cl)=C/N1CCN(C(c2ccccc2)c2ccccc2)CC1)C(F)(F)F,i
O=C(/C=C/c1ccccc1OCc1cccnc1)c1ccc(N2CCOCC2)cc1,i
CCc1ccc(CNC(=O)c2cnccn2)s1,i
Cc1cc(C)cc(OCC(=O)N2CCC(c3nc4ccccc4s3)CC2)c1,i
O=C(Cc1cccc2cccnc12)NCc1ccccc1,i
CC(C)(Oc1nn(CCN2CCOCC2)c2ccccc12)C(=O)NCc1ccccc1,i
COc1ccc(/C=C/C(=O)Oc2ccccc2Cl)cc1,i
Cc1noc(C)c1[S+](=O)([O-])N1CCC(N2CCC[S+]2(=O)[O-])CC1,i
Cc1nn(C)cc1S(=O)(=O)N1CCN(Cc2cccc(Br)c2)CC1,i
CN1Cc2nc(-c3cc(F)cc(F)c3)ccc2OCC1=O,i
CC(C)CNC(=O)c1ccc2c(c1)NC(C)(COCC1CC1)CO2 (stereo not drawn),40µM*
CC(OC(=O)c1ccc2c(c1)NC(=O)CS2)C(=O)NC(C)(C)C (stereo not drawn),i
CCn1ccnc1CN(C)C(=O)c1cc(-c2cnc(N)nc2)nc2c(C)cccc12,28µM*
CCc1noc(-c2ccn3c(CNC(=O)c4ccc(F)cc4Cl)nnc3c2)n1,i
FC(F)(F)c1ccc(CN2CCn3c(nnc3-c3ccncc3)C2)cc1,i
